In PubChem BioAssay AID794 (The Scripps Research Institute Molecular Screening Center, 2007) one finds inhibition data, which are given here for 25 compounds.

The other results are listed elsewhere or left out. A number with no mark means an inactive call. The source made the active and inactive calls. Cut-off read from the data, not from the text of the source: active = inhibition above about 19%; inactive = the rest.

Chain of Focal adhesion kinase 1 (Homo sapiens) (Q05397 whole entry, looked up): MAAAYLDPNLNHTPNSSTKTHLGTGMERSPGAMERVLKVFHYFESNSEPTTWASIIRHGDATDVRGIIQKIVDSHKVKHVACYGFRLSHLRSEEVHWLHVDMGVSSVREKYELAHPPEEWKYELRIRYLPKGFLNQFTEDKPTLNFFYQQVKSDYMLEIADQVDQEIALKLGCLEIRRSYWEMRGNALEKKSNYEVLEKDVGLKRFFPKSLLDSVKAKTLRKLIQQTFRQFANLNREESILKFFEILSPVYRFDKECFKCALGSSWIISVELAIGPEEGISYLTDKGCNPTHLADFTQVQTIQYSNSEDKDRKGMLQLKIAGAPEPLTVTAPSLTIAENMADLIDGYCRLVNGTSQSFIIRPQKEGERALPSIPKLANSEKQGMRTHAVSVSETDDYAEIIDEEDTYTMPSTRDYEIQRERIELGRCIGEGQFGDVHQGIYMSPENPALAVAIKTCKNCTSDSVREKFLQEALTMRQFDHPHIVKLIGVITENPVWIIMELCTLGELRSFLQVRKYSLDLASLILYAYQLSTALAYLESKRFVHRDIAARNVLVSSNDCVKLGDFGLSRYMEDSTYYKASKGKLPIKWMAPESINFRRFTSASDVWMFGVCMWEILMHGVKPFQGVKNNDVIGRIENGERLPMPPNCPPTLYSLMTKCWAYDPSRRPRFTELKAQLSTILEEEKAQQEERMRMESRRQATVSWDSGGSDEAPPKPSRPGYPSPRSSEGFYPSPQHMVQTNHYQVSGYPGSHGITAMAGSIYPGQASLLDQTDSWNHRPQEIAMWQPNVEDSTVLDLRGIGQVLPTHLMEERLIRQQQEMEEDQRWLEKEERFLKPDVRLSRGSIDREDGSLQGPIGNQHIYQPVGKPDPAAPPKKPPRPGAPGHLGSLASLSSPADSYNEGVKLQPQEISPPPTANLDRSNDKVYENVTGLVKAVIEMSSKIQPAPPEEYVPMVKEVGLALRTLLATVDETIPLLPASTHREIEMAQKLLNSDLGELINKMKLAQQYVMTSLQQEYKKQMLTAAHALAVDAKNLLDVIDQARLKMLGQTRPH

This test has as its target Focal adhesion kinase 1 (Homo sapiens) (UniProt Q05397). Put plainly: FAK kinase inhibitors, retest, confirmation, biochemical (AID 794). The note with it: FAK kinase biochemical inhibition assay; at 7 µM; active compounds read high.
What is called inhibition is the drop in the measured response relative to a control, in per cent. Consider `COCCn1c(C)cc(C(=O)CSc2ncnc3sc4c(c23)CCC4)c1C`, for which the inhibition was 4.05%. Next, `O=[N+]([O-])c1ccc(C=Nc2ccc(Cl)cc2Cl)s1`: 2.19%; `CCN(CC)S(=O)(=O)c1ccc2c3c(cccc13)C(=O)S2`: 14.7%; `O=[N+]([O-])c1ccc(Oc2ccc(F)cc2Br)c2ccncc12`: 6.15%. Next, `COC(=O)c1c(NC(=O)CSc2nncs2)sc2c1CCCCC2`: 10.8%.

Regarding `Cc1cc(NC(=O)c2cnn3cccnc23)n(-c2ccccc2)n1`, the inhibition is 13.6%.

`CC(=O)c1ccc(Cc2ncc(C(F)(F)F)cc2Cl)s1`: the inhibition was -0.34%. As to `Cc1ccc(-n2nc3ccc(NC(=O)/C=C/c4ccco4)cc3n2)cc1C`, the inhibition is 5.82%. Take `CCc1ccccc1NC(=O)CSc1nnc([C@@H](NC(=O)OC(C)(C)C)C(C)CC)o1` (stereo not given in full): the inhibition was -1.72%. Take `Cc1cc2cc3c(N)[nH]nc3nc2cc1C`: the inhibition is 20.5% (active). For `Nc1c(-c2ccc(F)cc2)cnc2ncnn12`, the inhibition was -3.73%. Next, `CCCOc1ccc(NC(=O)C2CCCNC2=O)cc1` (stereo not given): -2.48%; `CCN(CC)S(=O)(=O)c1cc([N+](=O)[O-])ccc1NNC(=O)Nc1ccccc1`: 19.2% (active); `CC(=NCc1ccco1)C1=C(O)c2ccccc2C1=O`: 15.2%. In the case of `O=C(Nc1ccc(-n2ccnc2P(=O)(O)c2ccccc2)cc1)c1ccccc1Br`, the inhibition is 16.2%. `Fc1ccc(-c2ccc(-c3nn4c(-c5ccco5)nnc4s3)o2)cc1`: the inhibition is 5.37%. As to `Cc1ccc(-c2nn(C(C)(C)C)c3ncnc(N)c23)cc1`, the inhibition is 15.6%. Next, `COc1cc(N=Cc2c(O)[nH]c3ccccc23)cc(OC)c1OC`: 56.3% (active); `CCc1ccc2nc3sc(C(=O)Nc4nnc(CC)s4)c(N)c3cc2c1`: 16.1%.

Regarding `Cc1cccn2c(=O)c3cc(C(=O)N4COCC4(C)C)n(C)c3nc12`, the inhibition was 6.3%. Take `Cn1cccc1C(=O)Nc1nccs1`: the inhibition was 7.79%. Consider `Cn1c(CCN2CCCCCC2)nc2cc(NC(=O)Nc3ccccc3)ccc21`, for which the inhibition was 7.82%. For the compound `COc1ccc(NC(=O)ON=C2c3ccccc3-c3ccccc32)cc1`, the inhibition is 6.77%. Next, `Clc1ccccc1CSc1nnc(-c2ccco2)c(-c2ccco2)n1`: 8.81%; `Oc1ccccc1/C=N/n1c(-c2cccs2)n[nH]c1=S`: 8.74%.
